Assay outcomes as filed in PubChem.
In the library only some 7.9% were active in any assay of this set; here they are far more common.
HCV inhibitor: inhibitors of hepatitis C virus infection; hit rate 3.4% among 340,000; Huh7.5.1 HCVcc-Cre infection, luciferase reporter, 44 h; AID 651820; Potency, µM (series often up to 41.8 µM), for the others: at the top dose activity change, negative = inhibition, usual class: inhibitors; active = well fitted inhibition curve with a large enough effect; inconclusive = small, poorly fitted or top-dose-only effect, or another doubt; inactive = no such curve, though single readings can be large or run the other way; also: potency is read from the fitted curve at half-maximal effect
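Antiviral activity was scored by luciferase reporter output from cells infected with HCVcc-Cre (~0.5 moi) in presence of compound, 44 h infection period, cells seeded 1,000/well 4 h prior.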
FMDV inh: antivirals against foot and mouth disease virus; Potency, µM (highest dose often 57.9 µM), without a hit: top-dose activity change, negative = inhibition, most hits filed as inhibitors; FMDV antiviral cell-based qHTS; hit rate 1.2% among 410,000; calls by dose curve; tested in HEK293T cells; also: read-out not given here; potency is read from the fitted curve at half-maximal effect; nearly all actives have a fitted effect of over 45% in size
Marburg entry inh: blocks Marburg virus binding to or entry into cells; Marburg virus pseudotyped entry inhibition, cell reporter; Potency, µM (series often up to 37.8 µM), for inactives: at the highest dose activity change, negative = inhibition, most hits filed as inhibitors; hit rate 1.8% among 300,000; calls by dose curve; tested in HEK293 cells; also: potency is read from the fitted curve at half-maximal effect
HCMV antiviral: blocks human cytomegalovirus replication. AID 1259415. activity change, negative = inhibition, % at 57.5 µM. hit rate 4.5% among 410,000. HFF cells, HCMV-luciferase reporter, 72 h; stronger effect = lower value; in the data active = activity change below about -60%; inconclusive = no clear call, values can overlap the other calls; inactive = above about -39%
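Screen run at 2 compound doses on HFFs infected with reporter HCMV, MOI 1 PFU/cell. Luciferase activity from cell lysates at 72 h post infection gave inhibition relative to buffer-only and Salinomycin wells.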
Lassa entry inh: Lassa virus entry inhibition. Lassa virus pseudotype entry inhibition, cell reporter. Potency, µM (top dose mostly 37.9 µM), without a hit: at the highest dose activity change, negative = inhibition, usual class: inhibitors. hit rate 1.2% among 300,000; calls by dose curve; tested in HEK293 cells; also: potency is read from the fitted curve at half-maximal effect; nearly all actives have a fitted effect of over 50% in size
The depositor's hits bear a star; ? = inconclusive; / = not tested or not shown; ! = a repeat was not active; [ ] = remark or other dose. % is scaled to controls: 0 for no effect and ±100 for the full control effect.

SMILES | HCV inhibitor | FMDV inh | Marburg entry inh | HCMV antiviral | Lassa entry inh
CC(C)NC(=S)N=Nc1c(O)[nH]c2ccc([N+](=O)[O-])cc12 | 1.1µM* | ? | -23%[46.1 µM] | ? | ?
CN1C(=O)[C@@H]2C[C@@]3([C@@]45C[C@H]6C(=O)N(C)[C@@H](Cc7ccccc7)C(=O)N6[C@@H]4Nc4ccccc45)c4ccccc4N[C@H]3N2C(=O)[C@@H]1Cc1ccccc1 | ? | -12% | / | -68* | /
C=CCn1c(SCC(=O)N2CCOCC2)nc2scc(-c3ccco3)c2c1=O | ? | -15% | -13% | / | 10µM*
CCOC(=O)C1(Cc2cccc(OC)c2)CCN(Cc2cc(OC)ccc2OC)CC1 | ? | 3% | ? | -40 | ?
Cc1csc(SCC(=O)N2CCOc3ccc(C(O)C4CCCCC4)cc3C2)n1 (stereo not drawn) | / | -4% | / | / | /
Cc1ccccc1C(=O)N1c2ncnn2C2(CCCCC2)[C@@H]2CCCC[C@@H]21 | / | ? | 1%[46.1 µM] | -12 | -10%[46.1 µM]
Cc1cccc(NC(=O)c2nc(S(C)(=O)=O)ncc2Cl)c1 | / | 25µM* | / | -108* | ?
COc1ccc(Cn2c(=O)[nH]c3cc(C(=O)N4CCN(Cc5ccccc5)CC4)ccc3c2=O)cc1 | ? | 14µM* | ? | -63* | -14%
CCOc1ccc(Nc2cc(C)nc3nc(Cc4ccc(Cl)cc4)nn23)cc1 | / | -6% | 17%[46.1 µM] | -21 | ?
Cc1[nH]c2ccc(-c3nnc(SCC(=O)c4ccccc4F)o3)cc2c1C | ? | -1% | ? | -3 | 8.9µM*
O=C(C1CC1)N1CCC(c2nc(-c3ccc(S(=O)(=O)N4CCCC4)cc3)no2)CC1 | ? | ? | -22% | 9 | -22%
CN(CC(=O)Nc1cccc(F)c1)CC(=O)Nc1cccc(S(=O)(=O)N(C)c2ccccc2)c1 | ? | ? | ? | 67 | ?
COCCNC(=O)C1CCN(S(=O)(=O)c2ccc3c(c2)CCCN3C(C)=O)CC1 | / | -12% | / | 4 | -1%[46.1 µM]
COc1cccc(/C=C2/SC(=S)N(CCC(=O)N3CCOCC3)C2=O)c1 | ? | 18% | 5µM* | -4 | ?
COc1ccc(-c2sc3cc(OC)c(OC)cc3c2C#CC2(O)CCCCC2)cc1 | 16µM* | -21% | / | 9 | /
N#C/C(=C\c1ccc(Cl)cc1)C(=O)NCC1CCCO1 (stereo not drawn) | / | -2% | / | 5 | -12%[46.1 µM]
CC(NC(=O)CSc1nc2sc3c(c2c(=O)n1-c1ccccc1)CCCC3)c1ccccc1 (stereo not drawn) | 1% | / | ? | -81* | ?
COc1ccccc1-c1ccnc(-n2ncc(C(=O)NCc3ccncc3)c2C)n1 | / | -7% | / | / | /
CCN(C(=O)c1cc2c(=O)oc3ccc(C)cc3c2s1)c1ccccc1C | / | ? | 8%[46.1 µM] | 13 | 0%[46.1 µM]
CCc1ccccc1NS(=O)(=O)c1cc(Br)cc2c1N(C(=O)C1CC1)CC2 | / | -22% | ? | ? | -4%[46.1 µM]
Cc1c(C(=O)c2ccccc2)c2ccccc2n1C | -25% | 3% | / | -17 | /
COc1ccc(-c2ccc3c(c2)COCC(=O)N3CCN2CCOCC2)cc1 | / | / | / | -16 | /
COc1ccc(/C=N\NC(=O)c2ccc(F)cc2)cc1COc1cc(F)ccc1[N+](=O)[O-] | 10µM* | 25µM* | -20% | 19 | ?
COc1ccc(C2=Nc3ccccc3NC(=O)C2N(C(=O)c2cnc(C)cn2)c2ccc(N3CCOCC3)cc2)cc1 (stereo not drawn) | / | 17% | / | 23 | /
COc1ccc(/C=C/C(=O)c2ccc([N+](=O)[O-])o2)cc1OC | 5.6µM* | 35µM* | / | -104* | /
SMILES | HCV inhibitor | FMDV inh | Marburg entry inh | HCMV antiviral | Lassa entry inh
Cc1nc2ccc(S(=O)(=O)NC(CC(C)C)C(=O)NCc3ccc(Cl)cc3)cc2s1 (stereo not drawn) | / | -7% | ? | -4 | -10%[46.1 µM]
NC(=S)Nc1cccc2cc3ccccc3cc12 | ? | 54% | 12% | -105* | 23%
c1cncc(-c2nc(NCc3cccs3)c3ccccc3n2)c1 | -30% | ? | -27%[46.1 µM] | ? | -7%
O=C(Nc1cccc(C(=O)Nc2cc(C(=O)Nc3ccc([S+](=O)([O-])[O-])c4cc([S+](=O)([O-])[O-])cc(SOOO)c34)ccc2F)c1)Nc1cccc(C(=O)Nc2cc(C(=O)Nc3ccc([S+](=O)([O-])[O-])c4cc([S+](=O)([O-])[O-])cc([S+](=O)([O-])[O-])c34)ccc2F)c1 | / | -8% | / | / | /
CCN(CC)c1ccc(/C=N/Nc2nc(C)cc(C)n2)cc1 | ? | 9% | 10µM* | ? | ?
COC(=O)c1ccc(NC(=O)Nc2ccc3c(c2)nc(C)n3C)cc1 | -26% | 16% | ? | ? | 18%[46.1 µM]
COc1ccccc1N1CCN(C(=O)c2ccc3c(c2)N(Cc2ccccc2)C(=O)c2ccccc2S3(=O)=O)CC1 | / | 4% | 8.9µM* | 5 | -23%[46.1 µM]
COc1c(C)cc(C(=O)C2CCCN(Cc3cnc(N4CCOCC4)s3)C2)cc1C (stereo not drawn) | 11µM* | -19% | / | -25 | /
Cc1ccc(NC(=O)CN2C(=O)C(c3ccccc3)=NC2(C)C)cc1C | / | -12% | 0%[46.1 µM] | 39 | 17%[46.1 µM]
CCNC(=O)C1CCN(Cc2cc3ccccc3n2Cc2ccc(C)cc2)CC1 | / | 11% | / | -7 | -22%[46.1 µM]
COC(=O)C1=Nc2ccccc2/C1=C\c1c(O)n(-c2ccc(Br)cc2)c(=O)[nH]c1=O | ? | 20µM* | -18% | 28 | -1%
COc1ccc(/C=N/Nc2ncnc3c2[nH]c2ccc(C)cc23)c(OC)c1OC | ? | 0% | -16%[46.1 µM] | -80* | ?
CCCCN(CCCNC(=O)c1c(C)cc(=O)oc1C)c1ccccc1 | 4µM* | -1% | -4% | 24 | 0%
O=C(N/N=C/c1cccnc1)c1cc(O)c(O)c(O)c1 | -3% | 12% | 3.2µM* | -27 | ?
Cc1ccc(NC(=O)c2ccc3c(=O)n4nc(Nc5ccccc5C)sc4nc3c2)cc1C | / | -19% | / | 5 | 6%[46.1 µM]
O=C(COc1ccc(Cl)cc1)Nc1ccccc1C(=O)NCc1cccnc1 | -13% | -24% | ? | -2 | -12%
COc1ccc(-c2ccc(=O)n(CC(=O)Nc3ccc4c(c3)OCCO4)n2)cc1 | -5% | -21% | -12%[46.1 µM] | -12 | 20%[46.1 µM]
Cn1cc(CN2CCN(c3ccccc3)CC2)c2ccccc21 | ? | -11% | 15µM* | 8 | -18%
CCOc1ccc(NS(=O)(=O)c2ccc(C(=O)N(CC)CC(=O)NCc3cccs3)cc2)cc1 | -21% | -18% | ? | 17 | ?
CN(CC(O)COc1ccc(OCC(O)CN(C)C2CCCCC2)cc1)C1CCCCC1 (stereo not drawn) | 16µM* | -1% | 10µM* | ? | ?
Cc1ccc(NC(=S)Nc2ccc(OC(F)F)c(Cl)c2)cc1F | 13µM* | -10% | -29%[46.1 µM] | ? | -5%
CC(C)c1ccc(/C=C/C(=O)Nc2ccc(CN3CCOCC3)cc2)cc1 | 2.2µM* | 28µM* | -2%[46.1 µM] | ? | ?
COc1ccc(CCNc2nc(-c3ccc(OC)c(OC)c3)cc(C(F)(F)F)n2)cc1OC | / | ? | ? | -20 | 5%[46.1 µM]
Cc1ccc(S(=O)(=O)N2CCN(C(=O)c3c(C)nn(-c4ccccc4)c3Cl)CC2)cc1 | ? | / | -27% | -75* | ?
Cc1ccc2c(c1)-c1nc(-c3ccc(Cl)cc3)cc(-c3coc4ccccc4c3=O)c1CO2 | / | 7% | -2%[46.1 µM] | 9 | -11%[46.1 µM]
